# Compound activity from PubChem BioAssay.
# An excerpt weighted towards active compounds, which were near 1.4% of everything screened.
# MmCpn inh = Inhibitors of TCP-1 ring complex (TRiC) of Methanococcus maripaludis (MmCpn): qHTS; Chaperonin Mm-Cpn (Methanococcus maripaludis); purified Mm-Cpn ATPase, ADP Transcreener TR-FRET; Potency, µM (doses to about 76.9 µM), for inactives: at the highest dose activity, negative = inhibition, hits mostly inhibitors; 330,000 tested, 0.031% active; active means well fitted inhibition curve with a large enough effect; inconclusive means small, poorly fitted or top-dose-only effect; further: potency means the concentration at half of the fitted maximal effect; on the % scale 0 is the no-effect control and ±100 the full control effect; nearly all actives have a fitted effect of over 80% in size
#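 Quantitative HTS used 25 nM Mm-CPN and 10 uM ATP in magnesium/KCl Tris buffer, pH 7.4, with 1 mM DTT. Hydrolysis ran 30 min at 37°C; ADP was read by HTRF.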
# hERG WT inh = qHTS for Inhibitors of KCHN2 3.1: Wildtype qHTS; Voltage-gated inwardly rectifying potassium channel KCNH2 (Homo sapiens), Q12809; activity change, % at 1.84 µM; 340,000 tested, 0.37% active; U2OS, BacMam KCNH2, thallium flux FluxOr; stronger effect = lower value;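 active means maximum activity change below -70%; inconclusive means maximum activity change between -70% and -50%; inactive means maximum activity change above -50%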; further: on the % scale 0 is the no-effect control and ±100 the full control effect
# Target sequence (Q12809 whole entry, looked up): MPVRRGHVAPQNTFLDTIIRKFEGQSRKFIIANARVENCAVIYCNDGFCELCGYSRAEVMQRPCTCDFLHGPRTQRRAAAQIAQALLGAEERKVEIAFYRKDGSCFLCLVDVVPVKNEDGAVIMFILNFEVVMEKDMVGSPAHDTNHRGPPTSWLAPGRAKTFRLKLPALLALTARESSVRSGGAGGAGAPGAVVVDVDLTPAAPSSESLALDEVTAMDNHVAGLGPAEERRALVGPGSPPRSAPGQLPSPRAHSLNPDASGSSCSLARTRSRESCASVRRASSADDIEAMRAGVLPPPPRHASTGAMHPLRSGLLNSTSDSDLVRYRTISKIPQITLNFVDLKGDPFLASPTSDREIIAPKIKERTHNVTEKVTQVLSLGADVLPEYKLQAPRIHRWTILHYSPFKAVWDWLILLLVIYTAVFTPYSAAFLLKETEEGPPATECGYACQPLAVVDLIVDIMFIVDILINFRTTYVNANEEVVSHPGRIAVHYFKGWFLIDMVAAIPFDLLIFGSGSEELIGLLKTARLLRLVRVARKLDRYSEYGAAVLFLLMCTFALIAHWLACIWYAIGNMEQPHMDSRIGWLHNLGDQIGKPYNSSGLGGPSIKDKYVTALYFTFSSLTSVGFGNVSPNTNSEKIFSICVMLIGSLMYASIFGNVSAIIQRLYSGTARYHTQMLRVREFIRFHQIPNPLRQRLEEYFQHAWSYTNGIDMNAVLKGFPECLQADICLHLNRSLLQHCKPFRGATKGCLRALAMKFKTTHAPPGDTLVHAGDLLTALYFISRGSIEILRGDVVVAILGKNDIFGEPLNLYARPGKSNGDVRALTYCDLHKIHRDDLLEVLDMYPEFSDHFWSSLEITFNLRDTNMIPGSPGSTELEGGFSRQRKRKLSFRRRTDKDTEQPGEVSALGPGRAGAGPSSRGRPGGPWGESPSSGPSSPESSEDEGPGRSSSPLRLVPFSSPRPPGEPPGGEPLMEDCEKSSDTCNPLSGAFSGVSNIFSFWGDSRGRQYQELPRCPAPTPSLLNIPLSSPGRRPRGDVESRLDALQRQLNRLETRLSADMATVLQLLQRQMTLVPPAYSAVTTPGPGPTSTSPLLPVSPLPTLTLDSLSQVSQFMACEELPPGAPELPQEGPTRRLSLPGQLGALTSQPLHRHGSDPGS
#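 U2OS cells were transduced with wild-type KCNH2 virus (2.03 x 10^8 / mL) for 4 h at room temperature, then cultured overnight at 37 C. Thallium flux was read with FluxOr dye. Rate constants were normalized to DMSO controls.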
# Rango-impB inh = qHTS Assay for Inhibitors of Rango (Ran-regulated importin-beta cargo) - Importin beta complex formation. Potency, µM (doses to about 92.2 µM), for inactives: at the highest dose inhibition of complex formation. 340,000 tested, 0.031% active. Rango CFP/YFP FRET sensor + importin beta, 45 min. Importin subunit beta-1 (Homo sapiens), Q14974;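 further: potency means the concentration at half of the fitted maximal effect; 0% = DMSO wells and 100% = buffer wells lacking importin beta; nearly all actives have a fitted effect of over 15% in size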
#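 FRET biosensor (snurportin 1 IBB flanked by EYFP and cerulean), 50 nM, with compound 5 min, then 0.125 microM importin beta in PBS, 1 mM DTT, 0.02% Tween-20, 0.1% BSA. CFP/YFP ratio read after 45 min at room temperature; pre-read flags interference.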
# CCT chaperon mod = High-Throughput Screening for Modulators of Cytosolic Chaperonin Activity. purified chaperonin ATPase assay, HTRF ADP detection, 30 min. activity change, % (test concentration not listed), hits read low. 360,000 tested, 0.3% active. AID 651819, 2012; in the data active means activity change below about -30%; further: on the % scale 0 is the no-effect control and ±100 the full control effect
#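 We incubate TRiC, 40 or 20 nM final, with library compounds at 76 uM and 10 uM ATP for 30 min at 37 °C. ADP formed is detected with Transcreener HTRF reagents after 30 min at room temperature.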
# KCNH2 3.1 inh = qHTS for Inhibitors of KCHN2 3.1: Mutant qHTS | Potassium voltage-gated channel subfamily H member 2, brain isoform KCNH2 3.1 (human) | U2OS KCNH2 3.1, thallium flux FluxOr; stronger effect = lower value | activity change, % (tested at about 1.8 µM) | 340,000 tested, 0.95% active | AID 720553, 2013;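 active means maximum activity change below -70%; inconclusive means maximum activity change from -70% to -50%; inactive means maximum activity change above -50%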;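 further: thallium influx rate constant from kinetic fluorescence after stimulation buffer; on the % scale 0 is the no-effect control and ±100 the full control effect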
#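 Normalized rate constant (relative to positive and negative DMSO controls) derived from a 2 min kinetic fluorescence read after stimulation; U2OS cells expressing the 3.1 isoform via virus at 1.77 x 10^8 /mL.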
# Rango dissoc inh = qHTS Assay for Inhibitors of RanGTP induced Rango (Ran-regulated importin-beta cargo) - Importin beta complex dissociation | Biochemical FRET Rango-importin beta, RanGTP-induced dissociation | Potency, µM (highest dose often 46.1 µM), for the others: at the top dose activity change, negative = inhibition | 340,000 tested, 0.071% active | Snurportin-1 (Homo sapiens) + GTP-binding nuclear protein Ran (Homo sapiens) + Importin …; further: potency means the concentration at half of the fitted maximal effect; % of control where 0% means no effect; nearly all actives have a fitted effect of over 45% in size
#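 Quantitative HTS using a FRET biosensor: 0.1 uM Rango, 0.25 uM importin beta, 0.6 uM Ran, 2 mM GTP, 0.2 uM RCC1 final, PBS with DTT, Tween-20 and BSA. Post-read taken 45 min after Ran addition.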
# * hit, by the source's call; ? = inconclusive; nt = not tested or not shown; + = active, no number. Unless noted, the call rests on the fitted dose curve.
SMILES,MmCpn inh,hERG WT inh,Rango-impB inh,CCT chaperon mod,KCNH2 3.1 inh,Rango dissoc inh
CCOc1ccc2c(c1)sc(N)[n+]2Cc1cc(C)cc2cccnc12,-1%,16,?,1,-88*,-10%
Cc1ccccc1NC(=O)CC(C)S(=O)(=O)c1ccc2c(c1)NC(=O)CO2 (centres undefined),-2%,-1,0%,-63*,7,2%
CCOC(=O)/C(C#N)=C1/C=CN(c2ccccc2)C=N1,0%,14,5%,-4,4,4%
Cc1cc(N2CCN(S(=O)(=O)c3ccccc3)CC2)c2ccccc2n1,1%,-109*,2%,-1,-43,2%
CCCCCC(=O)NC(=S)Nc1ccc2oc(=O)ccc2c1,-1%,4,0%,-3,3,15%
COc1ccc(S(=O)(=O)Nc2ccc3c(c2)C(=O)N([C@H](C)CO)C[C@H](C)[C@@H](CN(C)S(=O)(=O)c2ccc(F)cc2)O3)cc1,-1%,4,-2%,-1,-7,-3%
O=S(=O)(N/N=C\C=C\c1ccccc1)c1ccc(Cl)cc1,-1%,-6,1%,1,16,-3%
NNC(=O)CN1C(CN2CCOCC2)=Nc2ccc(Br)cc2C1c1ccccc1 (centres undefined),-3%,-32,?,2,-73*,16%
CCOc1ccc(OCCCCN2CCCC2)cc1,-1%,-4,1%,0,8,-16%
O=Cc1cc(Cl)ccc1OCCN1CCC(Cc2ccccc2)CC1,-3%,?,2%,-2,-105*,18%
COC(=O)C1CN(C(=O)COc2ccc(Cl)c(C)c2)c2ccccc2O1 (centres undefined),1%,-1,0%,0,-10,-2%
CCCC(=O)N1CCC(Cc2ccccc2)CC1,1%,-1,4%,0,9,18%
CC(C)C(=O)Nc1ccc(C(=O)NNC(=O)CCc2ccccc2)cc1,-2%,-17,1%,2,-76*,24%
COc1ccc(C)cc1N(C(=O)CNC(=O)c1ccco1)C(C(=O)NCC1CCCO1)c1ccccc1 (centres undefined),0%,-10,-4%,-1,-3,-21%
CCCCN(CCCC)CC(O)COc1ccccc1C(=O)Nc1ccccc1 (centres undefined),0%,22,-2%,-7,-74*,9%
CCCCCCN1C=CC=C/C1=C/C=C(C#N)C#N,-10%,-123*,?,-3,-31,?
O=C(c1cc(-c2ccc(Br)cc2)nc2ccccc12)N1CCN(c2ccccc2O)CC1,-2%,-5,2%,0,-74*,-3%
CCOCCCN(C)C1CCN(C(=O)c2oc3ccccc3c2NC(=O)COc2ccc(F)cc2)CC1,-6%,-42,0%,0,-100*,2%
O=[N+]([O-])c1cc(CN2CCCC2)ccc1Sc1ccc(Cl)cc1,1%,26,0%,0,-92*,20%
COc1ccc(OC)c(/C=N/NC(=O)c2[nH]ncc2Br)c1,-5%,-9,-2%,1,-1,0%
O=C(c1ccccc1)c1ccc(OCC(O)CN2CCN(Cc3ccccc3)CC2)cc1 (centres undefined),-2%,-19,-6%,1,-85*,0%
CC(c1cccs1)N(Cc1ccco1)C(=S)Nc1ccc(F)c(Cl)c1 (centres undefined),1%,13,-2%,-59*,2,7%
CCN(CC)S(=O)(=O)c1cccc(C(=O)Nc2ccc(C#N)cc2)c1,0%,0,0%,-2,-76*,9%
O=C(/C=C/c1ccc(Cl)cc1Cl)N(Cc1ccccc1)C1CCS(=O)(=O)C1 (centres undefined),-1%,-8,-1%,-4,-3,3%
Cc1ccc(CNC(=O)CCc2c(C)nc3c(c(C)nn3-c3ccc(C)cc3)c2C)cc1,-4%,-13,-2%,1,-11,-13%
SMILES,MmCpn inh,hERG WT inh,Rango-impB inh,CCT chaperon mod,KCNH2 3.1 inh,Rango dissoc inh
C=CCOc1ccc(C(=O)/C=C2/C(=O)Nc3ccccc32)cc1,-2%,0,-2%,-45*,-7,19%
CNC(=S)NC1CC2CCCC(C1)N2Cc1ccc(C)cc1 (centres undefined),-1%,nt,0%,0,-83*,8%
CN(C(=O)c1ccc2c(=O)n3c(nc2c1)CCCCC3)c1ccccc1F,1%,1,3%,1,4,-1%
CN(Cc1ccccc1)c1ncnc2sccc12,1%,-124*,-6%,0,-7,16%
Cc1ccc(-c2cc(C(=O)N3CCN(c4ccccc4O)CC3)c3ccccc3n2)o1,0%,8,1%,-2,-5,4%
O=C(Nc1cccc(O)c1)c1ccc(Br)c(S(=O)(=O)N2CCCCC2)c1,1%,-10,-2%,-3,-92*,14%
C/C(=N\NC(=O)c1n[nH]c2c1CCC2)c1cccs1,1%,1,-3%,-1,-118*,0%
CCOc1ccc(N2CC(NC(=O)c3ccc4ccccc4c3)CC2=O)cc1 (centres undefined),0%,10,1%,0,-2,1%
CC(=O)c1cc(C)ccc1OC(=O)CCN1C(=O)C2C3c4ccccc4C(c4ccccc43)C2C1=O (centres undefined),0%,-7,-4%,0,-87*,-17%
O=C(OCC#CCNc1nnc(-c2cccc3ccccc23)o1)c1cccs1,-3%,nt,nt,nt,nt,nt
Cc1ccccc1-c1cc2nc(Oc3cccc(F)c3)n(C)c(=O)c2s1,nt,nt,nt,1,nt,nt
S=c1nc(-c2ccc(Br)cc2)[nH]c2ccccc12,-1%,-141*,1%,-2,31,-18%
COc1cccc(C(=O)NC2CC3CCCC(C2)N3Cc2ccc(C)cc2)c1 (centres undefined),?,7,4%,-2,-71*,33%
O=c1oc2ccccc2cc1-c1nc2c(s1)CCCC2,1%,1,?,0,-87*,?
COc1c(C)cc(C(=O)C2CCCN(Cc3c(C)n(C)n(-c4ccccc4)c3=O)C2)cc1C (centres undefined),1%,2,0%,-10,?,18%
